# High-throughput results from PubChem BioAssay.
# Hits are enriched below; roughly 5.5% of the tested compounds scored in any of these assays.
# Integrin act MD = integrin-mediated muscular dystrophy alleviation activation; alpha7betagal myoblasts, beta-gal FDG fluorescence, 48 h; Potency, µM (series often up to 38.3 µM), inactives show top-dose activation, usual class: activators; 0.064% of 350,000 active;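 further: 100% = response of the positive control SU9516; nearly all actives have a fitted effect of over 60% in size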
#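 Alpha7betagal+/- myoblasts (passage 13) were plated 16-24 hr, then exposed to compounds (1:260 dilution of DMSO stock) for 48 hours at 37C. After MPER lysis, β-galactosidase reporter activity was read as FDG fluorescence (ex 480/em 540) after 30 minutes.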
# RORg inh = blocks mouse ROR gamma transcriptional activity; Drosophila S2 Gal4-RORgamma UAS-luciferase reporter, 20 h; 5.4% of 310,000 active; AID 2551; Potency, µM (doses to about 53.6 µM), for inactives: top-dose activity change, negative = inhibition, actives largely listed as inhibitors; further: on the % scale 0 is the no-effect control and ±100 the full control effect; nearly all actives have a fitted effect of over 60% in size
# Target sequence (P51450 whole entry, looked up, the tested form may be a part): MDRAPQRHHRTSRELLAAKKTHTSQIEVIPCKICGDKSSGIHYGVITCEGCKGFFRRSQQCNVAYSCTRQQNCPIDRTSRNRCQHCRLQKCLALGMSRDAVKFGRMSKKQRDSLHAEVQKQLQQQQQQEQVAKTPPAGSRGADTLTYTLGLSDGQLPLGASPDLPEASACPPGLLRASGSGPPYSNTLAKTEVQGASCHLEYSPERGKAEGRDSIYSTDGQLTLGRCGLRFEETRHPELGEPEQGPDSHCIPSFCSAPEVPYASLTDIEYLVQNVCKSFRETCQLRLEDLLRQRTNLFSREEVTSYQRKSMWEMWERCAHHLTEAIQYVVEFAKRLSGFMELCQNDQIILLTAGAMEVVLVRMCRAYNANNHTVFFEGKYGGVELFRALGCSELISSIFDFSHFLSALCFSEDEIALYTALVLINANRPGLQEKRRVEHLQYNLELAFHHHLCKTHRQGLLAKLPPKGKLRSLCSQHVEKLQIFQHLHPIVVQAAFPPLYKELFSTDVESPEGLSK
#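 ROR gamma transcriptional activity was tracked as Gal4-UAS luciferase output in stably transfected Drosophila Schneider cells, with compound added 1 hr before 700 uM copper sulfate induction and a 20 hr ambient-temperature incubation.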
# Mito fusion yeast = mitochondrial division inhibition or fusion activation | S. cerevisiae fusion-defective mutant growth rescue, CellTiterGlo 48 h | Potency, µM (titrated, usually from 46.1 µM), inactives show at the top dose growth rescue (activation), usual class: activators | 0.23% of 320,000 active; further: % of control where 0% means no effect; nearly all actives have a fitted effect of over 45% in size
#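 S. cerevisiae fusion-defective temperature-sensitive mutants (e.g. fzo1-1, mgm1-5) grown 48 h at 37C in YPEG (ethanol/glycerol non-fermentable) medium with 23 nl compound per well; growth rescue read as CellTiterGlo luminescence.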
# Chronic BCR inh = inhibitors of chronic active B-cell receptor signaling | ABC-DLBCL IkBa-CBG/CBR reporter, luminescence ratio, 4 h | Potency, µM (series often up to 46.1 µM), inactives show top-dose activity change, negative = inhibition, most hits filed as inhibitors | 0.05% of 340,000 active | AID 493014; active means well fitted inhibition curve with a large enough effect in the signal ratio, with a control signal flat, not every such curve was filed as active; inconclusive means small, poorly fitted or top-dose-only effect, or effect the other way, or a change in a side signal; the % refers to the signal ratio;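 further: plate controls were basal doxycycline-induced cells for no effect and cells given 10 µM MG132 for full effect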
#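 Compounds up to 46 uM were incubated four hours with TMD8 cells whose green CBG68 luciferase is fused to IkappaBalpha; red CBR luminescence normalised the signal, and concentration-effect curves were fitted to fusion, red and ratio data.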
# uPA surface inh = inhibitors of cell surface uPA generation; cell surface uPA generation assay, qHTS; Potency, µM (series often up to 38.3 µM), without a hit: at the highest dose activity change, negative = inhibition, usual class: inhibitors; 0.31% of 330,000 active; AID 540303; active means well fitted inhibition curve with a large enough effect; inconclusive means small, poorly fitted or top-dose-only effect; inactive means no such curve, though single readings can be large or run the other way; tested in mouse RAW 264.7 cells; further: on the % scale 0 is the no-effect control and ±100 the full control effect; nearly all actives have a fitted effect of over 55% in size
# Gal4-VP16 FLuc = counter-screen for ROR gamma inhibitors: Gal4-VP16 reporter; Potency, µM (highest dose often 53.6 µM), without a hit: top-dose activity, negative = inhibition, most hits filed as inhibitors; Drosophila S2 Gal4-VP16 UAS-luciferase, luminescence, 20 h; 3.5% of 310,000 active;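 further: Gal4-VP16 expression switched on by copper sulfate through the metallothionein promoter; on the % scale 0 is the no-effect control and ±100 the full control effect; nearly all actives have a fitted effect of over 50% in size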
# Starred values were filed as active, the others as inactive; ? = inconclusive; / = no result given; [ ] = remark or other dose. Unless noted, the call rests on the fitted dose curve; in most records, active means well fitted curve in the direction sought with a large enough effect; inconclusive means small, poorly fitted or top-dose-only effect, or another doubt; inactive means no such curve, though single readings can be large; an effect the other way counts as inactive or inconclusive. Potency means the concentration at half of the fitted maximal effect.
SMILES,Integrin act MD,RORg inh,Mito fusion yeast,Chronic BCR inh,uPA surface inh,Gal4-VP16 FLuc
Cc1ccc(C2NC(=O)NC3=C2CCc2ccccc23)cc1 (stereo not given),2%,-89%,-1%,?,7%,-26%
COc1ccccc1OCCn1cc(/C=N/NC(N)=S)c2ccccc21,9%,0.5µM*,-15%,?,?,2µM*
CCOC(=O)c1sc(NC(=S)NC(=O)c2ccccc2)nc1C,5%,11%,-4%,?,6%,4%
Cc1ccc(NC(=S)N=Nc2c(O)[nH]c3ccccc23)cc1,-52%,0.32µM*,-18%,?,-6%,1.3µM*
O=C(NC(=S)NCc1ccccc1)c1ccc(Br)o1,/,?,-9%,13%,/,13µM*
COc1cccc(/C=N/NC(=O)c2c(C)nc3ccc(Cl)cn23)c1O,-13%,3.2µM*,6%,?,-11%,4µM*
N#Cc1ccc(C(=O)OCC(=O)Nc2cccnc2Cl)cc1,5%,/,-6%,1%,10%,/
Cn1ccnc1SCC(=O)n1c2c(c3ccccc31)CCCC2,10%,14µM*,-5%,-6%,-6%,-30%
S=C(NCCc1ccccn1)Nc1cc(Cl)cc(Cl)c1,-54%,5µM*,0%,0%,-7%,?
COc1ccc(/C=N/Nc2nc(C)cc(-c3ccccc3)n2)c(OC)c1,13%,10µM*,-11%,0%,-3%,11µM*
C=CCNC(=S)Nc1nc2c(cc1C(=O)OCC)CCCC2,-21%,4µM*,9%,-2%,-4%,8.9µM*
O=C(O)c1ccccc1/C=N/n1c(C2CCCCC2)n[nH]c1=S,-17%,-17%,-4%,2%,-3%,-5%
O=C(N/N=C/c1ccccc1O)c1cc(=O)[nH]c2ccccc12,/,7.9µM*,1%,?,/,?
O=C(COc1ccc(Br)cc1)NNC(=S)NCc1ccccc1,15%,?,-1%,11%,4%,?
COC(=O)c1c(NC(=S)NN2CCOCC2)sc2c1CCCC2,-39%,1.3µM*,-7%,?,8%,4µM*
COc1ccccc1NC(=S)NC1CCCCC1,-23%,4.5µM*,-2%,-1%,-1%,20µM*
CC(=O)c1cc(NC(=O)c2ccccc2)c(=O)oc1C,-10%,11µM*,11%,3%,-8%,2.5µM*
Cc1ccc(-c2c(C(=O)N/N=C/c3ccc(C)o3)nnn2-c2nonc2N)cc1,28%,7.9µM*,-1%,-7%,6%,11µM*
O=C(N/N=C/c1ccc(OCc2ccccc2)cc1)c1ccco1,-18%,?,-3%,0%,4%,-2%
CC1NC(=O)C(N)CNC(=O)C(C2CCN=C(N)N2)NC(=O)/C(=C/NC(N)=O)NC(=O)C(CNC(=O)CC(N)CCCN)NC1=O (stereo not given),/,7%,/,/,/,0%
CCCCOc1cccc(C(=O)NC(=S)Nc2cccc(C(F)(F)F)c2)c1,19%,4.5µM*,-1%,-9%,-1%,2.8µM*
OCC(O)CN1CCCC1 (stereo not given),5%,-6%,4%,2%,6%,-1%
CCC(=O)C1=C(c2ccc(OC)c(OC)c2)N(C(=O)CC)n2c(CC)nnc2S1,/,/,/,-5%,/,/
Cc1cccc(C)c1NC(=S)N(CCN1CCCCCC1)Cc1ccco1,-39%,13µM*,7%,?,-7%,15%[10 µM]
CCOC(=O)CN(Cc1cc(OC)cc(N(C)C)c1OC)C(=O)C1CC(CO[Si](C)(C)C(C)(C)C)=CN1C(=O)OC(C)(C)C (stereo not given),/,27%,/,/,/,-19%
SMILES,Integrin act MD,RORg inh,Mito fusion yeast,Chronic BCR inh,uPA surface inh,Gal4-VP16 FLuc
O=C(NC(=S)NNC(=O)[C@H]1C[C@@H]1c1ccccc1)c1ccc(F)cc1,-9%,10µM*,?,4%,-4%,?
CC(Cc1cccs1)NC(=S)Nc1ccc(F)cc1 (stereo not given),7%,3.2µM*,1%,7%,0%,16µM*
COc1ccccc1OCCNC(=O)CN1C(=O)NC2(CCCCC2)C1=O,-14%,/,-7%,0%,1%,/
CC(C)(C)C1CCc2c(C(=O)N/N=C/c3cccs3)csc2C1 (stereo not given),-17%,?,-1%,10%,/,-22%
Cc1ccc(C23CC4CC(CC(NC(=O)N5CCN(C)CC5)(C4)C2)C3)cc1,-54%,13µM*,1%,3%,0%,-23%
COc1cc(C/C=C/c2ccccc2)c(OC)cc1O,/,?,/,/,/,-14%
C=C1CC[C@H](O)C/C1=C/C=C1\CCC[C@]2(C)[C@@H]([C@H](C)CC[C@@H](O)C(C)(C)O)CC[C@@H]12,/,-31%,/,/,/,?
S=C(NCCc1ccc(Cl)cc1)NC1CC1,-11%,2.5µM*,0%,2%,?,8.9µM*
O=C(N[C@@H](Cc1ccccc1)C(=O)OCc1ccccc1)c1nc[nH]c1C(=O)NC(c1ccccc1)c1ccccc1,-12%,3.5µM*,1%,25%,3%,5.6µM*
CN(C)C(=O)c1ccc(N=Nc2c(O)c3ccccc3[nH]c2=O)cc1,-46%,/,/,/,-10%,/
Cc1ccn2cc(-c3cc4ccccc4oc3=O)nc2c1,19%,2.5µM*,-6%,?,-3%,?
CCC(=O)N1CCN(c2ccccc2NC(=O)COc2ccc(C(C)C)cc2)CC1,4%,-7%,21%,?,15%,-11%
COc1cc(-c2nc3c4ccccc4nc(=S)n3[nH]2)cc(OC)c1OC,21%,1.4µM*,-5%,?,-5%,1.4µM*
C#CCN(C[C@@H]1[C@@H](OC(=O)NCc2ccccc2F)[C@@H](OC(=O)NCc2ccccc2F)CN(C(=O)OC(C)C)N1C(=O)OC(C)C)S(=O)(=O)c1ccc(C)cc1,-17%,/,/,/,/,/
CC(C)CN(C(=O)COc1ccc(C(C)(C)C)cc1)C1CCS(=O)(=O)C1 (stereo not given),4%,/,2%,-8%,2%,/
COc1ccccc1/C=C/C(=O)NC(=S)N1CCN(C)CC1,0%,11µM*,-2%,-13%,-3%,16µM*
Cc1cc(NC(=S)Nc2cccnc2)ccc1Br,9%,13µM*,-4%,?,3%,?
O=C(c1c[nH]c2ccccc12)C(O)C(c1ccccc1)N1CCOCC1 (stereo not given),12%,8%,-4%,0%,3%,7%
Cc1ccc(O)c(C(=O)c2cnn(-c3ccccc3)c2)c1,-44%,33%,8%,5%,0%,6%
Cc1ccc(-n2nnnc2SCc2nc3sc(C)c(C)c3c(=O)[nH]2)cc1,-22%,11µM*,-3%,0%,1%,?
Cc1cc(=O)oc2cc(OCC(=O)N/N=C/c3cc([N+](=O)[O-])ccc3O)ccc12,30%,1.3µM*,0%,25%,0%,2.2µM*
OC(CNCc1ccc(Cl)cc1)(c1ccccc1)c1ccc(F)cc1 (stereo not given),-18%,?,-7%,8%,-4%,11µM*
O=C(COc1ccc(Br)cc1)NNC(=O)c1ccc(-n2cncn2)c([N+](=O)[O-])c1,4%,/,-4%,0%,8%,/
